# Shown is part of a subset that was picked to be rich in hits.
# STK33 kin inh: STK33 kinase inhibitors, primary screen, biochemical, luminescence, ADP-Glo, MBP substrate | 27,000 tested, 0.44% active | inhibition, % at 12.5 µM | Serine/threonine-protein kinase 33 (Homo sapiens), Q9BYT3; in the data active = inhibition above about 20%
# Target sequence (Q9BYT3 whole entry, looked up): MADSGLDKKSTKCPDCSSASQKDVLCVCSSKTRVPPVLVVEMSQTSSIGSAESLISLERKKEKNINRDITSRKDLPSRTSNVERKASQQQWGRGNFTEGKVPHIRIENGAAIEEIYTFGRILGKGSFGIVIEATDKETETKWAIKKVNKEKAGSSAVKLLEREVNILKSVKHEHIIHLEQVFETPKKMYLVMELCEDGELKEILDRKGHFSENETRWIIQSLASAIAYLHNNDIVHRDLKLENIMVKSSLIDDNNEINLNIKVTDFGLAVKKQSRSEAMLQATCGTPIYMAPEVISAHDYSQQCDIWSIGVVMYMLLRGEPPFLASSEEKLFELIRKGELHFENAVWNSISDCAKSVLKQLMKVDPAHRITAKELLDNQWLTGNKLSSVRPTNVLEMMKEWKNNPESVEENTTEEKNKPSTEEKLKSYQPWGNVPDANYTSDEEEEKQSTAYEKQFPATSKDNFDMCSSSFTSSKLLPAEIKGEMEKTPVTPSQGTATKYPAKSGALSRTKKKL
# PD-1 reversal: activators reversing PD-1 mediated T-cell inhibition, primary screen, luminescence, primary human CD4 T cells, PD-L1 beads; CellTiter-Glo 96 h; activation, % (no concentration beside the values); 29,000 tested, under 10 active; AID 2316, 2010; call rule not given here;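 also: 0% = median vehicle wells and 100% = positive control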
# * hit, by the source's call; . = no result given.
SMILES,STK33 kin inh,PD-1 reversal
COc1cc(-c2oc3cc(O)c(OC)c(O)c3c(=O)c2OC)ccc1O,15.9,-0.6
COc1ccc(S(=O)(=O)N(C)C[C@H]2Oc3ccc(NC(=O)C4CC4)cc3CC(=O)N([C@H](C)CO)C[C@H]2C)cc1,-0.1,-0.5
O=C(/C=C/c1ccc(O)cc1)CC(=O)/C=C/c1ccc(O)cc1,120.0*,-1.0
NS(=O)(=O)c1ccc(N=Cc2c(O)[nH]c3ccccc23)cc1,93.7*,2.2
COc1ccc(C#Cc2ccc3c(c2)[C@]2(C(=O)N3)[C@H](c3ccccc3OCCO)N3[C@H](c4ccccc4)[C@H](c4ccccc4)OC(=O)[C@H]3[C@@H]2C(=O)N2CCN(c3ncccn3)CC2)cc1,9.5,.
O=c1cc(-c2ccc(O)c(O)c2)oc2cc(O)cc(O)c12,78.4*,.
CC(=O)c1cccc(NC(=O)NCc2cnn(C)c2)c1,-1.8,1.3
C[C@H]1CN([C@@H](C)CO)C(=O)c2cccc(NC(=O)C3CCOCC3)c2O[C@H]1CN(C)CC1CCCCC1,.,0.2
N#C/C(=C\c1ccc(O)c(O)c1)C(=O)NCCCc1ccccc1,3.1,-1.6
COc1cc(O)c(C(=O)/C=C/c2ccc(O)c(OC)c2)c(OC)c1,51.0*,.
O=C1O[C@@H](c2ccccc2)[C@@H](c2ccccc2)N2[C@@H](c3ccccc3OCCO)[C@]3(C(=O)Nc4ccc(C#CCCO)cc43)[C@@H](C(=O)N3CCCCCCC3)[C@H]12,21.9*,.
O=C1OCCC1Sc1nnc(-c2ccccc2[N+](=O)[O-])o1 (stereo unspecified),-2.7,.
CC1CCc2c(sc(NC(=O)CCN3C(=O)c4ccccc4C3=O)c2C#N)C1 (stereo unspecified),-0.8,.
Cn1c2ccccc2c2c3c(c4c5ccccc5n(CCC#N)c4c21)CNC3=O,109.2*,-12.7
O=C(c1ccccc1)c1cccc(N=Cc2c(O)[nH]c(=O)[nH]c2=O)c1,.,1.4
N#C/C(=C\c1ccc(O)c(O)c1)C(=O)c1ccc(O)c(O)c1,30.6*,1.3
COc1cc(/C=C/C(=O)NCC(O)c2ccc(O)cc2)ccc1O (stereo unspecified),-3.2,.
COC(=O)C(O)(c1c(C)nn(-c2ccccc2)c1N)C(F)(F)F (stereo unspecified),-0.2,2.5
O=C(CC1Sc2ccc(Cl)cc2NC1=O)Nc1ccc([N+](=O)[O-])cc1 (stereo unspecified),1.3,.
O=C(/C=C/c1ccc(O)cc1)c1ccc(O)cc1O,49.6*,.
Nc1ncnc2c1c(I)cn2C1OC(CO)C(O)C1O (stereo unspecified),53.3*,.
O=C1Cc2c([nH]c3ccc(Br)cc23)-c2ccccc2N1,3.5,4.7
O=C(/C=C/c1ccccc1)CC(O)CCc1ccccc1 (stereo unspecified),-5.1,1.5
COc1ccc([Si](C)(C)[C@@H]2[C@@H](CCn3cc([C@H](O)c4ccccc4)nn3)O[C@]3(C(=O)N(Cc4cccc(N5CCOC5=O)c4)c4ccccc43)[C@H]2C)cc1,4.4,.
COc1cc(C2CC(=O)c3c(O)cc(O)cc3O2)ccc1O (stereo unspecified),4.4,-1.8
SMILES,STK33 kin inh,PD-1 reversal
Cc1ccc(OCC(=O)Nc2ccc(Cl)c(-c3nc4ccccc4s3)c2)cc1,0.2,0.4
CC1CCc2sc3ncnc(NCCN4CCOCC4)c3c2C1 (stereo unspecified),2.2,-1.8
CN1C(=O)c2ccccc2NC(=O)/C1=C\c1ccccc1,0.8,0.7
COc1ccc([Si](C)(C)[C@H]2[C@H](CCO)O[C@@]3(C(=O)N(Cc4cccc(NC(C)=O)c4)c4ccccc43)[C@@H]2C)cc1,37.8*,.
C[C@H]1CN([C@@H](C)CO)C(=O)c2cccc(NC(=O)C3CCCCC3)c2O[C@@H]1CN(C)S(=O)(=O)c1ccc(Cl)cc1,.,0.9
COc1ccc([Si](C)(C)[C@@H]2[C@@H](CCO)O[C@]3(C(=O)N(Cc4cccc(N5CCOC5=O)c4)c4ccccc43)[C@H]2C)cc1,18.2,.
O=C1O[C@@H](c2ccccc2)[C@@H](c2ccccc2)N2[C@@H](c3ccc(OCCO)cc3)[C@]3(C(=O)Nc4ccc(C#CCCO)cc43)[C@@H](C(=O)N3CCCCCCC3)[C@H]12,14.0,.
Cc1ccc(C2=NNC(=O)C(c3cn(CCC#N)c4ccccc34)C2)cc1 (stereo unspecified),6.3,-2.3
COc1ccc(-c2cc(=O)c3c(O)cc(O)cc3o2)cc1,24.9*,.
O=c1c(-c2c(O)cc(O)c3c(=O)cc(-c4ccc(O)cc4)oc23)c(-c2ccc(O)cc2)oc2cc(O)cc(O)c12,3.3,0.4
OC[C@H]1O[C@@H](n2cnc3c(NCc4ccco4)ncnc32)[C@H](O)[C@@H]1O,-1.3,.
Cn1c(SCC(=O)Nc2ccc3c(c2)oc2ccccc23)nc2ccccc2c1=O,1.6,2.4
O=C1O[C@H](c2ccccc2)[C@H](c2ccccc2)N2[C@H]1[C@@H](C(=O)N1CCN(c3ncccn3)CC1)[C@]1(C(=O)Nc3ccc(C#CCCO)cc31)[C@H]2c1ccccc1OCCO,24.1*,.
C[C@@H]1CN([C@H](C)CO)C(=O)c2cc(NS(=O)(=O)c3cn(C)cn3)ccc2O[C@@H]1CN(C)C(=O)Nc1ccc2c(c1)OCO2,.,-0.4
COc1ccc([Si](C)(C)[C@@H]2[C@@H](CCO)O[C@]3(C(=O)N(Cc4ccc(N5CCOC5=O)cc4)c4ccccc43)[C@H]2C)cc1,20.2*,.
O=C(COc1cc(O)c2c(=O)c3ccccc3oc2c1)c1ccc(Br)cc1,0.4,1.7
COc1ccc([Si](C)(C)[C@@H]2[C@@H](CCO)O[C@]3(C(=O)N(Cc4ccc(NC(C)=O)cc4)c4ccccc43)[C@H]2C)cc1,14.7,.
COc1ccc(/C=C/C(=O)c2cc(O)ccc2O)cc1,-6.8,.
COc1cc(-c2oc3cc(O)cc(O)c3c(=O)c2O)ccc1O,52.5*,1.0
CN(C)c1ccc(/C=C2/C(=O)Nc3ccccc32)cc1,33.7*,-0.1
Cc1csc(NC(=O)CSc2nc(C34CC5CC(CC(C5)C3)C4)ccc2C#N)n1,.,0.9
COc1ccc(-c2cc(=O)c3c(OC)cc(OC)cc3o2)cc1,1.4,.
COc1ccc(S(=O)(=O)Nc2cccc3c2O[C@@H](CN(C)C(=O)Nc2ccccc2)[C@H](C)CN([C@H](C)CO)C3=O)cc1,.,0.8
COc1cc2ncnc(Nc3cccc(O)c3)c2cc1OC,43.0*,-1.2
COc1ccc(NC(=O)O[C@@H](c2ccc(OCCO)cc2)[C@H](CCO)OC)cc1,1.4,.
SMILES,STK33 kin inh,PD-1 reversal
Cc1ccc(NC(=O)CSc2nc(C)cc(C(F)(F)F)n2)cc1,-5.0,-1.3
O=C1Nc2ccccc2/C1=C\c1c(Cl)[nH]c2ccccc12,29.1*,-1.2
COc1cc(CCC(C)NC(=O)c2ccco2)ccc1OC(=O)c1ccco1 (stereo unspecified),0.1,-3.8
O=c1c(O)c(-c2ccc(O)c(O)c2)oc2cc(O)cc(O)c12,38.3*,2.8
COc1ccc(/C=C2\Oc3cc(O)cc(O)c3C2=O)cc1O,31.4*,0.4
COc1ccc([Si](C)(C)[C@H]2[C@H](CCn3cc(CCO)nn3)O[C@@]3(C(=O)N(Cc4cccc(N5CCOC5=O)c4)c4ccccc43)[C@@H]2C)cc1,20.7*,.
COc1cc2ncnc(Nc3cccc(Br)c3)c2cc1OC,0.1,6.5
O=c1c(O[C@@H]2OC[C@H](O)[C@H](O)[C@H]2O)c(-c2ccc(O)c(O)c2)oc2cc(O)cc(O)c12,7.6,0.4

# Screening results (PubChem)
